Assay outcomes deposited in PubChem BioAssay by National Center for Advancing Translational Sciences (NCATS).
In the library only some 21% were active in any assay of this set; here they are far more common.
Pf growth 48h = inhibits P. falciparum growth in the first generation, 48 h. Potency, µM (doses to about 28.7 µM), for inactives: top-dose activity change, negative = inhibition, actives largely listed as inhibitors. hit rate 5.9% among 310,000. P. falciparum luciferase growth in erythrocytes, 48 h; active = well fitted inhibition curve with a large enough effect; inconclusive = small, poorly fitted or top-dose-only effect, or another doubt; inactive = no such curve, though single readings can be large or run the other way; also: potency is read from the fitted curve at half-maximal effect; % is scaled to controls: 0 for no effect and ±100 for the full control effect
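Read-out is firefly luciferase luminescence from an integrated reporter in P. falciparum, so falling signal marks reduced parasite growth. Infected erythrocytes were at 2% hematocrit and 0.1% parasitemia (final) in Albumax-supplemented RPMI 1640.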
SARS PLpro yeast = SARS-CoV PLP inhibition in yeast. S. cerevisiae expressing SARS-CoV PLpro, growth rescue. Potency, µM (series often up to 32.9 µM), without a hit: top-dose activity, positive = growth rescue, hits mostly activators. hit rate 0.19% among 330,000; also: potency is read from the fitted curve at half-maximal effect; 0% is about no effect; nearly all actives have a fitted effect of over 55% in size
NS1 function inh = influenza NS1 inhibition. Potency, µM (highest dose often 46.1 µM), inactives show at the top dose activity, positive = more growth. hit rate 0.4% among 270,000. AID 2326; also: potency is read from the fitted curve at half-maximal effect; actives are rising curves; nearly all actives have a fitted effect of over 50% in size
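A cell-based growth assay was used: compounds that relieve NS1-induced slow growth of budding yeast raise OD600. Assay medium was yeast nitrogen base with ammonium sulphate and -URA supplement, pH 6.0, with 2% galactose.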
CHX counter = counter-screen for Shiga toxin inhibitors: cycloheximide protein synthesis inhibition; cell reporter, cycloheximide protein synthesis inhibition counterscreen; max response, %; hit rate 12% among 300,000; in the data active = max response mostly above about 13%, no sharp cut-off; inactive = mostly below about 14%; also: read at 38.3 µM for the half of the compounds with a filed dose; 0% is about no effect
Pf growth 96h = P. falciparum growth inhibition at 96 hour, primary screen for plastid delayed-death inhibitors | P. falciparum luciferase reporter growth, 96 h | Potency, µM (top dose mostly 28.7 µM), for inactives: top-dose activity change, negative = inhibition, usual class: inhibitors | hit rate 6.9% among 320,000 | AID 504834; active = well fitted inhibition curve with a large enough effect; inconclusive = small, poorly fitted or top-dose-only effect, or another doubt; inactive = no such curve, though single readings can be large or run the other way; also: potency is read from the fitted curve at half-maximal effect; % is scaled to controls: 0 for no effect and ±100 for the full control effect
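Two-generation exposure (96 h) targets delayed-death phenotype. Reporter parasites carrying integrated firefly luciferase, in red cells at 2% hematocrit and 0.05% parasitemia final, kept at 37 C, 5% CO2; luminescence loss indicates inhibition.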
Shiga inhibitor = blocks Shiga toxin action in Vero cells; Vero cells, Shiga toxin protein synthesis inhibition reporter; inhibition, % at 38.7 µM; AID 2315; hit rate 9.2% among 290,000; in the data active = inhibition mostly above about 28%, no sharp cut-off; inactive = mostly below about 43%; also: 0% is about no effect
Numbers without * were called inactive; ? = inconclusive; / = no result shown. Unless noted, calls follow the shape of the full dose curve.

SMILES	Pf growth 48h	SARS PLpro yeast	NS1 function inh	CHX counter	Pf growth 96h	Shiga inhibitor
Cc1cccc(-c2nsc(SCC(=O)NCC3CCCO3)n2)c1 (configuration not stated)	45%	-1%	/	44*	70%	91*
O=C(Nc1ccc(N2CCOCC2)c(F)c1)c1ccncc1	20%	0%	2%	18*	27%	61*
COc1cc(NC(=O)N[C@@H](Cc2c[nH]c3ccccc23)C(=O)O)c(C(=O)O)cc1OC	?	3%	10%	6	3%	-9
COc1ccc(NC(=O)c2ccco2)cc1NC(=O)c1ccccc1F	13%	0%	-10%	-6	7%	5
Cc1nc2ccc(C(=O)OCc3ccccc3Br)cc2nc1C	7%	53%	-3%	15	49%	19
CCC(C)NC(=O)c1ccc2nc(Cc3ccc(OC)cc3)oc2c1 (configuration not stated)	?	2%	-6%	7	-11%	-25
COc1ccc(CNCC(O)(c2ccccc2)c2ccc(Cl)cc2)cc1 (configuration not stated)	2.3µM*	-1%	-13%	10	2.3µM*	-2
COc1cccc(/C=C(\C)C(=O)c2c(C)cc(C)[nH]c2=O)c1OC	6%	-1%	1%	-4	-6%	-14
O=S(=O)(Nc1nc2c(s1)CCCC2)c1ccc(F)cc1	25%	-8%	0%	21*	/	55
Cc1occc1-c1nnc(SCC(=O)Nc2ccc(F)cc2)n1C	?	2%	6%	2	4%	-6
CCOc1ccc(N(CC(=O)NC2CCCCC2)C(=O)CCC(=O)Nc2nccs2)cc1	7.4µM*	1%	5%	-2	-16%	4
CCOc1cc(/C=N/NC(=O)C(C)Sc2ccccc2)ccc1O (configuration not stated)	1%	-1%	1%	1	47%	-9
Cc1[nH]n(-c2cccc(Cl)c2)c(=O)c1-c1ccccc1	/	-2%	-81%	-3	5.9µM*	-8
O=C(O)c1ccc(NC(CSCc2ccccc2F)C(=O)O)c([N+](=O)[O-])c1 (configuration not stated)	2%	-2%	15%	-4	11%	-11
CCOC(=O)C1=C(COc2ccccc2)NC(=O)NC1c1ccc(Br)cc1 (configuration not stated)	?	-6%	10%	-2	3.3µM*	-9
COCCCN(C(=S)Nc1cccc(Cl)c1)C(C)c1ccncc1 (configuration not stated)	?	10%	13%	6	-24%	-10
COCc1ccc(C(=O)N2CCCC(Nc3ccc(F)c(F)c3)C2)s1 (configuration not stated)	-8%	0%	-18%	-2	-6%	12
Cc1cccc(NC(=O)CCNC(=O)c2ccccc2Cl)n1	18%	1%	3%	6	35%	0
COc1ccc(N2C(=O)NC(=O)/C(=C/c3ccc4c(c3)Cc3ccccc3-4)C2=O)cc1	63%	-9%	/	29*	14%	34
CC(C)c1ccc(NC(=O)c2ccc3snnc3c2)cc1	-1%	-2%	-12%	2	74%	-10
Cn1nnc2cc(C(=O)Nc3ccccc3)ccc21	151%	1%	8%	16*	-4%	32
Cc1nc2ccc(NC(=O)N(C(C)C)C(C)C)cc2s1	/	4%	-10%	35*	53%	53*
Cc1ccsc1/C=N/NC(=O)Nc1ccccc1	461%	-2%	/	31*	4%	57*
COc1ccccc1C(=O)NC(CCSC)C(=O)OC(C)C(=O)NC1CC1 (configuration not stated)	-18%	-5%	/	/	8%	/
CCOC(=O)NCCOC(=O)Nc1ccc(Cl)cc1	-14%	1%	/	11	2%	28
SMILES	Pf growth 48h	SARS PLpro yeast	NS1 function inh	CHX counter	Pf growth 96h	Shiga inhibitor
COc1ccc(-c2cc(C(=O)Nc3c(C)n(C)n(-c4ccccc4)c3=O)no2)cc1	?	1%	/	5	8.3µM*	42
CC(C)Cc1nnc(NC(=O)C2CCCC2)s1	27%	2%	14%	24*	36%	44
Cc1cc(NC(=O)Cc2ccccc2)c2ccccc2n1	-14%	-6%	/	0	?	-10
CC1(OC(=O)CCc2ccccc2)C(=O)C=C2C=C(c3ccc(C#N)cc3)N(C3CC3)C=C2C1=O (configuration not stated)	13µM*	4%	6%	-4	?	-14
CC(OC(=O)c1ccc([N+](=O)[O-])s1)C(=O)NC1CCCCC1C (configuration not stated)	13µM*	-22%	/	/	?	/
CC1(C)O[C@@H]2[C@H](O1)[C@@H](CO)O[C@H]2n1cnc2c(=O)[nH]cnc21	-11%	4%	/	/	31%	/
CCc1ccc(NC(=O)Nn2cnnc2)cc1	4%	1%	-8%	17*	24%	24
COc1ccc(CCC(=O)Nc2cccc(Cl)c2)cc1	-8%	-30%	-10%	9	-31%	18
Cc1ccc(OCCCn2c(CO)nc3ccccc32)cc1	65%	1%	-22%	18*	7%	67*
O=C(CSc1nc2ccccc2[nH]1)N/N=C/c1ccco1	14%	1%	-10%	24*	45%	62*
COCCNC(=S)N1CCN(c2nc(-c3ccc(Cl)cc3)cs2)CC1	30%	2%	2%	-2	?	13
COC(=O)CCCC(=O)N1CCCC(N(C)CCc2ccccc2)C1 (configuration not stated)	-27%	5%	7%	-2	-13%	-4
CCC1CN(C(=O)N2CCC(C(=O)NCc3ccc(C)o3)CC2)c2ccccc2O1 (configuration not stated)	-4%	2%	3%	-7	9.3µM*	-8
N#CC1(Cc2ccccc2Cl)c2ccccc2C=CN1C(=O)c1ccccc1 (configuration not stated)	?	-15%	7%	2	/	-8
CCn1cc(CNC(=O)c2ccc3nc(Cc4ccccc4F)oc3c2)cn1	29%	-1%	?	32*	6%	38
Nc1ccc(C(=O)N/N=C/c2ccccc2)cc1	112%	-7%	8%	41*	39%	108*
Cc1ccc(CNC(=O)CCSCCC(=O)NCc2ccc(C)cc2)cc1	/	5%	-3%	-8	?	-15
COc1cccc(NC(=O)c2ccc(NC(=O)C(C)C)cc2)c1	117%	-1%	-5%	23*	176%	52*
Cc1c(S(=O)(=O)N(C)C2CCCCC2)c(=O)n(C)c(=O)n1C	9%	5%	/	/	21%	/
CCOC(=O)c1cnn(-c2ccc(C(F)(F)F)cn2)c1N	120%	-4%	-12%	40*	/	77*
CCOc1ccc(C(=O)NCC(c2ccco2)N2CCOCC2)cc1 (configuration not stated)	-24%	-3%	/	/	21%	/
Cc1ccc(NC(=O)c2cc([N+](=O)[O-])ccc2NCc2cccnc2)cc1Cl	5.9µM*	-3%	15%	5	2.1µM*	72
C/C(=N\NC(=O)C(=O)Nc1ccc(C)c(Cl)c1)c1ccncc1	17%	16%	-2%	1	-16%	-2
